Insulin prom inh = TRM-6 insulin promoter activity inhibition; hit rate 0.9% among 130,000; inhibition, % at 2 µM; TRM-6 cells (human fetal islet line), insulin promoter-eGFP reporter, imaging; reporter expression induced with tamoxifen; AID 1273;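 active = inhibition above the mean plus 3 SD, with well images judged a real hit on visual review, cut at about 60% in these data, passing the limit was not always enough; inconclusive = inhibition over the cutoff but images rejected on review; inactive = inhibition not above the cutoff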
HSV replic up = increases HSV replication in cells; hit rate 0.005% among 220,000; HSV replication augmentation in cells, fold increase; AID 1956; maximum fold increase; in the data active = maximum fold increase above about 1.5; inconclusive = no clear call, values can overlap the other calls; tested in PC3 cells
Insulin prom up = MIN6 insulin promoter up-regulation | z-score at 5 µM | MIN6 insulin promoter-GFP reporter, high-content imaging; stronger effect = higher value | hit rate 0.3% among 190,000 | AID 1625;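 active = z-score above 3 at 5 µM with at least 500 cells counted in the well; inconclusive = wells under 500 cells, flagged as cytotoxic or low count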
ROMK primary = modulates human ROMK potassium channel activity | P48048 | Tet-inducible ROMK, thallium flux fluorescence; actives lie on both sides | B-score at 10 µM | hit rate 2% among 130,000;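 active = signal ratio slope over the read window, or its plate-corrected B-score, at least 3 SD from the plate mean, either direction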;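 note: B-score of the F/F0 ratio slope over 7 to 12 s after thallium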
Target sequence (P48048 whole entry, looked up): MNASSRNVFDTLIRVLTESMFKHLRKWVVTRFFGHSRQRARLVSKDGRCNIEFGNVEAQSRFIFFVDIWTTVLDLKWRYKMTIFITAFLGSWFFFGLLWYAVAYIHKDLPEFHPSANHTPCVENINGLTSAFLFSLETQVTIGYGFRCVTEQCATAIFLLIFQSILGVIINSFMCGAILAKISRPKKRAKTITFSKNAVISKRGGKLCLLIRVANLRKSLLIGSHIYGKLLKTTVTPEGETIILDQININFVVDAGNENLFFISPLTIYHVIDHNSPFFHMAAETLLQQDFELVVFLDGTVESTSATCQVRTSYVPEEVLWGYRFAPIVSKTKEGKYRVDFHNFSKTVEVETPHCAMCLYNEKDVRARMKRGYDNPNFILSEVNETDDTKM
TbHK1 inh = T. brucei hexokinase 1 inhibition; recombinant TbHK1, G6PDH-coupled NADH A340; inhibition, % at 10 µM; hit rate 0.11% among 220,000; AID 1430;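 active = inhibition of 50% or more in the single-dose primary screen; inactive = inhibition below 50%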
ROMK hit retest = human ROMK channel modulation, retest confirmation; shares compounds with ROMK primary; ROMK thallium flux, fluorescence ratio; stronger effect = lower value; normalized thallium flux (F/F0 slope) at 10 µM; hit rate 54% among 3,000; AID 1917;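 active = Flux at 10 µM at least 3 SD below or above vehicle control mean in one or both replicates; inconclusive = no clear call, values can overlap the other calls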
Active calls of the source: *. Many of the other results were omitted from the sample, so hits are more common in it than they were.

What do the screens show for `O=C(NCc1cccnc1)/C(=C\c1ccc(-c2ccc(Cl)c(Cl)c2)o1)S(=O)(=O)c1ccccc1`?
Insulin prom inh: -93; HSV replic up: inactive; Insulin prom up: -1.7; ROMK primary: -5.1*; TbHK1 inh: -38; ROMK hit retest: 0.056*

What do the screens show for `CCn1ccnc1CN(C)Cc1cn[nH]c1-c1ccc(OC)c(F)c1`?
HSV replic up: inactive; Insulin prom up: 0.3; ROMK primary: 0.021; TbHK1 inh: 2

What do the screens show for `CCN(CC)c1ccc(C=Nc2ccc(N(C)C)cc2)c(O)c1`?
Insulin prom inh: -13; HSV replic up: inactive; Insulin prom up: 0.15; ROMK primary: -2.7*; TbHK1 inh: 1; ROMK hit retest: inconclusive

How did O=S(=O)(c1ccc(Cl)cc1)N1CCN=C1SCc1ccc(Cl)c(Cl)c1 do in these assays?
HSV replic up: inactive; Insulin prom up: -0.45; TbHK1 inh: 3

What do the screens show for `N#CC1=C(SCC(=O)NC23CC4CC(CC(C4)C2)C3)NC(=O)C(C#N)C12CCCCC2` (stereo not given)?
Insulin prom inh: 43; HSV replic up: inactive; Insulin prom up: -2.3; ROMK primary: -3.7*; TbHK1 inh: -6; ROMK hit retest: 0.057*

Results for O=C(COC(=O)c1cccc(Br)c1)NCCC1=CCCCC1 ?
HSV replic up: inactive; Insulin prom up: 0.96; ROMK primary: -0.38; TbHK1 inh: -5

How did Cc1cc(OCCCCn2ccnc2)cc(C)c1Cl do in these assays?
HSV replic up: inactive; ROMK primary: -1.7; TbHK1 inh: 2

What do the screens show for `O=C(CCCc1ccccc1)N1CCN(c2ccc([N+](=O)[O-])cc2)CC1`?
Insulin prom inh: -223; HSV replic up: inactive; Insulin prom up: 0.87; TbHK1 inh: 2

How did Cc1ccc(-c2nn(-c3ccccc3)cc2C2SCC(=O)N2Cc2ccccc2)o1 (stereo not given) do in these assays?
Insulin prom inh: inconclusive; HSV replic up: inactive; Insulin prom up: 0.31; TbHK1 inh: -2; ROMK hit retest: 0.078

How did CCN1CCCc2cc(CN(CCN3CCOCC3)C(=O)Nc3ccc(C)c(C)c3)ccc21 do in these assays?
Insulin prom inh: 50; HSV replic up: inactive; Insulin prom up: -0.32; ROMK primary: -3.5*; TbHK1 inh: -11; ROMK hit retest: 0.056*

Results for CCN(CC)c1ccc(/C=C2\C(=O)N(c3ccc([N+](=O)[O-])cc3)N=C2N2CCOCC2)cc1 ?
Insulin prom inh: -347; ROMK primary: -0.02; TbHK1 inh: 0

Results for COc1ccc(NC(=S)N(CCCN2CCC(C)CC2)Cc2cccs2)cc1Cl ?
HSV replic up: inactive; Insulin prom up: -0.24; ROMK primary: -5.2*; TbHK1 inh: 4; ROMK hit retest: 0.055*

What do the screens show for `CC1=NOC(=O)/C1=C/c1ccc(N(C)C)cc1`?
Insulin prom inh: 23; HSV replic up: inactive; Insulin prom up: -0.42; TbHK1 inh: -11; ROMK hit retest: inconclusive

How did CC(=O)c1ccc(N(C(=O)c2csnn2)C(C(=O)NC(C)(C)C)c2cccs2)cc1 (stereo not given) do in these assays?
HSV replic up: inactive; Insulin prom up: -0.66; ROMK primary: -0.23; TbHK1 inh: -1

What do the screens show for `Cc1cccc(N2C(N)=C(C#N)C(C#N)(C#N)C2c2ccccc2)c1` (stereo not given)?
HSV replic up: inactive; Insulin prom up: 0.14; TbHK1 inh: -3; ROMK hit retest: 0.056*

What do the screens show for `CC(=O)Nc1cccc(C(=O)/C=C/c2ccc(F)cc2)c1`?
HSV replic up: inactive; Insulin prom up: -1.1; ROMK primary: -3.7*; TbHK1 inh: -22; ROMK hit retest: 0.053*

How did CC(=O)Nc1cccc(-n2nnc(SCC(=O)N(C)c3ccccc3)n2)c1 do in these assays?
HSV replic up: inactive; Insulin prom up: 0.11; TbHK1 inh: -11

How did COc1ccc(S(=O)(=O)NCc2ccc(C(=O)N3CCc4ccccc4C3)cc2)cc1 do in these assays?
Insulin prom inh: 23; HSV replic up: inactive; Insulin prom up: -0.29; ROMK primary: -0.66; TbHK1 inh: 3

Results for CCN1CCS/C1=C\C=C\C1=[N+](CC)CCS1 ?
HSV replic up: inactive; Insulin prom up: inconclusive; TbHK1 inh: 8; ROMK hit retest: inconclusive

What do the screens show for `CC(C)C(c1nnnn1Cc1ccco1)N1CCN(C2CCCC2)CC1` (stereo not given)?
HSV replic up: inactive; Insulin prom up: 0.47; ROMK primary: -1.1; TbHK1 inh: 4

Results for O=C(Cc1cccc2ccccc12)N/N=C/c1ccncc1 ?
HSV replic up: inactive; Insulin prom up: 0.45; ROMK primary: -6.6*; TbHK1 inh: 2; ROMK hit retest: 0.08

How did COc1ccc(N=C2S/C(=C\c3ccc(OCC(=O)O)cc3)C(=O)N2CCc2c[nH]c3ccccc23)cc1 do in these assays?
HSV replic up: inactive; Insulin prom up: 1.3; ROMK primary: 8.5*; TbHK1 inh: -5; ROMK hit retest: 0.12*

What do the screens show for `CN(C(=O)CO/N=C/c1ccc(OC(F)F)cc1)C1CCS(=O)(=O)C1` (stereo not given)?
HSV replic up: inactive; Insulin prom up: -0.93; ROMK primary: -10*; TbHK1 inh: 1; ROMK hit retest: 0.073

How did COc1ccccc1-c1cc(C(=O)Nc2cccnc2)no1 do in these assays?
Insulin prom up: 0.53; ROMK primary: 5.1*; TbHK1 inh: 2; ROMK hit retest: 0.081

How did CCCC(c1nnnn1Cc1ccc(F)cc1)N1CCN(C2CCCCC2)CC1 (stereo not given) do in these assays?
HSV replic up: inactive; Insulin prom up: -0.19; TbHK1 inh: 6; ROMK hit retest: 0.052*

How did O=C(CSc1nnc(-c2ccco2)n1-c1ccccc1)N1CCOCC1 do in these assays?
Insulin prom inh: -3; HSV replic up: inactive; TbHK1 inh: -3

Results for COc1cccc(C2=NOC(C(=O)NCc3ccco3)C2)c1 (stereo not given) ?
Insulin prom inh: 29; ROMK primary: 5*; TbHK1 inh: -5; ROMK hit retest: 0.081

Results for CC1(C)Cc2c(C#N)c(SCCOc3ccccc3)nc(N3CCOCC3)c2CO1 ?
Insulin prom inh: 0; HSV replic up: inactive; Insulin prom up: -3.5; TbHK1 inh: -3; ROMK hit retest: inconclusive

How did COc1ccc(C2N(C(=O)N3CCOCC3)CCN2S(=O)(=O)c2ccc(C)cc2)cc1 (stereo not given) do in these assays?
Insulin prom inh: 23; HSV replic up: inactive; Insulin prom up: -0.66; ROMK primary: 1.9*; TbHK1 inh: 2; ROMK hit retest: 0.083

How did Cc1ccc(S(=O)(=O)NC(=O)Nc2ccc(OC(F)F)cc2)cc1 do in these assays?
HSV replic up: inactive; Insulin prom up: 0.03; TbHK1 inh: 10

How did CC(C)c1ccc(OCC(=O)N(Cc2ccccc2)c2ccccn2)cc1 do in these assays?
Insulin prom inh: 21; HSV replic up: inactive; Insulin prom up: 0.05; ROMK primary: -0.13; TbHK1 inh: 5

Results for O=C(CCc1ccccc1)NC(=S)NCc1ccco1 ?
HSV replic up: inactive; Insulin prom up: 0.38; ROMK primary: -0.85; TbHK1 inh: -3

What do the screens show for `Cc1ccc(C(=O)CSc2ncn[nH]2)cc1`?
Insulin prom inh: 57; HSV replic up: inactive; Insulin prom up: -0.09; ROMK primary: -0.098; TbHK1 inh: 37
